Screens as filed in PubChem BioAssay.
ADAM10 inh: inhibitors of human ADAM10 | O14672 | recombinant ADAM10, EDANS/DABCYL FRET peptide cleavage, 3 h | 370,000 tested, 0.62% active | inhibition, % at 7 µM;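 active = inhibition above a per-campaign cutoff equal to the mean of compounds falling between control-based bounds plus 3 SD, cut at about 20% in these data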;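 also: 0% = DMSO wells while the 100% control is not disclosed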
PLCb3 inh: inhibitors of human phospholipase C beta3; Q01970; inhibition, % at 12.2 µM; AID 720704; Purified PLC-beta3, fluorogenic substrate, fluorescence; 370,000 tested, 0.18% active; in the data active = inhibition above about 11%;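 also: 0% = median of compound wells on plate and 100% = full blocker control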
HGIII-sPLA2 inh: Blocks human group III sPLA2 activity | inhibition, % at 12.2 µM | 370,000 tested, 0.56% active | AID 743126 | QFRET BODIPY PC-A2 liposome hydrolysis, fluorescence;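 active = inhibition above mean plus 3 SD of compounds lying within the high and low control bounds, cut at about 19% in these data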;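 also: 0% = median of test compound wells and 100% = no enzyme DMSO wells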
Target sequence (Q9NZ20 whole entry, looked up): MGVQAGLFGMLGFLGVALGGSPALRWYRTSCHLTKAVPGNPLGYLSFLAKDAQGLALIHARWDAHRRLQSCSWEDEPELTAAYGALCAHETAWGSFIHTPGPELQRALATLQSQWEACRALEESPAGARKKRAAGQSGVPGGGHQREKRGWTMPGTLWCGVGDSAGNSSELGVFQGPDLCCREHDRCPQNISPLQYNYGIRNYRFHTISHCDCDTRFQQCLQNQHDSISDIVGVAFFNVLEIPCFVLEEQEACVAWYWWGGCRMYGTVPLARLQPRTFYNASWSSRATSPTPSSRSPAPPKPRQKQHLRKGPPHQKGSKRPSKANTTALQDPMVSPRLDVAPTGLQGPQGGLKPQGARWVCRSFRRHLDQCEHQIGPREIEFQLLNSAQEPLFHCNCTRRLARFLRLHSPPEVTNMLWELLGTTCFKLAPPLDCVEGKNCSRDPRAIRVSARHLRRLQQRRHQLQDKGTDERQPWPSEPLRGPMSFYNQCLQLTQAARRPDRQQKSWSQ
KLK7 zymogen act: activators of human kallikrein-7 zymogen; purified proKLK7, EDANS-DABCYL substrate fluorescence; 100% is mature enzyme control, 0% vehicle; 370,000 tested, 0.9% active; P49862; activation, % at 7 µM; AID 652039;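 active = activation above the mean of all tested compounds plus 3 SD, computed per campaign excluding outliers beyond control limits, cut at about 13% in these data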
Target sequence (P49862 whole entry, looked up): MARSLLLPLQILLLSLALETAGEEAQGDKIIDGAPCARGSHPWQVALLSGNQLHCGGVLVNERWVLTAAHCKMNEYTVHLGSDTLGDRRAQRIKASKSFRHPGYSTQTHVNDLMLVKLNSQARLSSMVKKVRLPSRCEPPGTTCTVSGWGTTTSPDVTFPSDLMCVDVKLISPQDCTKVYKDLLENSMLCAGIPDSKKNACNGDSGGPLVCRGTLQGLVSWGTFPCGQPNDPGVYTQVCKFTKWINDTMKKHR
PLC-gamma1 inh: PLC-gamma1 (human) inhibition, primary screen | purified PLC-gamma1, fluorogenic substrate, fluorescence | inhibition, % at 12.2 µM | 370,000 tested, 0.84% active | AID 720700; in the data active = inhibition above about 9.5%
ADAM17 inh: ADAM17 inhibition, QFRET primary screen | P78536 | recombinant ADAM17, EDANS/DABCYL FRET peptide cleavage | inhibition, % at 6.95 µM | 370,000 tested, 0.83% active;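 active = inhibition above the mean of compounds lying between control limits plus 3 SD, set per campaign, cut at about 8.5% in these data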;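 also: 0% = DMSO-only wells as the low control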
ADAM10 confirm: confirmation of inhibitors of human ADAM10; ADAM10 QFRET peptide cleavage, EDANS fluorescence; inhibition, % at 6.95 µM; 2,100 tested, 1% active; shares compounds with ADAM10 inh;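 active = inhibition above about 20% chosen separately for each screening run, limit read from the data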;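 also: 0% = DMSO wells and 100% = marimastat wells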
ADAM17 counter: ADAM17 inhibition, counter-screen for ADAM10 exosite hits. shares compounds with ADAM10 inh. ADAM17 QFRET peptide cleavage, EDANS fluorescence. inhibition, % at 6.95 µM. 2,100 tested, 0.5% active. AID 743214;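 active = mean triplicate inhibition above the solvent-only control wells' mean plus 3 SD, cut at about 12% in these data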;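 also: 0% = DMSO wells and 100% = marimastat wells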
ADAM10 ctr: ADAM10 inhibition, counter-screen for ADAM17 exosite hits; AID 743256; inhibition, % at 6.95 µM; recombinant ADAM10, EDANS/DABCYL FRET peptide cleavage, 3 h; 2,900 tested, 47% active; shares compounds with ADAM17 inh;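 active = mean inhibition over the triplicate runs exceeds the activity threshold set in the earlier primary screen, cut at about 20% in these data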;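 also: 0% = DMSO wells and 100% = marimastat wells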
ADAM17 confirm: confirmation of inhibitors of human ADAM17; inhibition, % at 6.95 µM; 2,900 tested, 65% active; shares compounds with ADAM17 inh; AID 743257; recombinant ADAM17, EDANS/DABCYL QFRET peptide cleavage;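 active = mean inhibition across replicates above the hit cutoff set in the primary screen, cut at about 8.5% in these data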;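 also: 0% = DMSO wells and 100% = marimastat wells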
An asterisk follows results filed as active; . = no result given. Rows were chosen to be rich in hits. Some 3.4% of all compounds tested hit in one or more screens of this group.

SMILES | ADAM10 inh | PLCb3 inh | HGIII-sPLA2 inh | KLK7 zymogen act | PLC-gamma1 inh | ADAM17 inh | ADAM10 confirm | ADAM17 counter | ADAM10 ctr | ADAM17 confirm
COc1ccc2nc3n(c(=O)c2c1)-c1ncccc1C(=O)NC3CC(C)C (stereo unspecified) | -10.2 | -3.2 | 1.1 | 0.2 | -1.8 | -3.2 | . | . | . | .
CC(C)(C)OC(=O)NCCCC[C@H](NC(=O)c1nc[nH]c1C(=O)NCC(=O)OCc1ccccc1)C(=O)OC(C)(C)C | 23.7* | 0.5 | -20.1 | 0.4 | 2.8 | 11.1* | 2.0 | 0.1 | 24.9* | 17.9*
Cc1ccc(C(=O)Nc2ccccc2C(=O)NCc2ccco2)cc1S(=O)(=O)N1CCCCC1 | 25.1* | -4.6 | -34.1 | -0.6 | -3.3 | 9.6* | 15.0 | 4.8 | 34.6* | 20.4*
CC(CCc1ccccc1)NC(=O)COC(=O)c1ccc(NC(N)=O)cc1 (stereo unspecified) | -5.8 | -4.5 | -3.5 | -1.0 | 0.8 | 4.7 | . | . | . | .
COc1cc(O)c(CC=C(C)C)c(O)c1C(=O)CCc1ccc(O)cc1 | 24.1* | 0.6 | -28.8 | 0.8 | 1.1 | 12.3* | 9.8 | 2.2 | 52.1* | 25.9*
CCCN1CCN(CCCNC(=S)Nc2ccc3nc(N4CCN(CC)CC4)cc(C)c3c2)CC1 | -87.1 | -28.6 | 0.2 | 4.6 | -17.4 | -32.0 | . | . | . | .
CC(C)C[C@H](NC(=O)c1nc[nH]c1C(=O)NC1CCN(C(=O)OC(C)(C)C)CC1)C(=O)OC(C)(C)C | 24.2* | 3.3 | -7.1 | 0.8 | -1.0 | 9.4* | 3.3 | 0.4 | 32.0* | 16.1*
O=C(CCc1ccc(O)cc1)c1c(O)cc(O)cc1O | -1.3 | -3.8 | 0.8 | 0.0 | 1.1 | -0.5 | . | . | . | .
O=C(NC1CCC1)C1CCC(=O)N(Cc2ccccc2F)C1 (stereo unspecified) | -5.2 | 0.2 | 5.7 | -0.2 | 4.2 | 5.4 | . | . | . | .
COc1ccc(C=O)c(-c2c(CCO)sc3ccccc23)c1 | 1.8 | -1.1 | -1.4 | 0.2 | 1.4 | 0.5 | . | . | . | .
COc1ccc(OC)c(NC(=S)NCCC(c2ccccc2)c2ccccc2)c1 | 21.4* | 1.9 | -17.4 | -0.1 | 2.6 | 8.7* | 6.9 | 1.5 | 23.4* | 21.6*
CCOC(=O)c1cc2c(=O)n3ccccc3nc2n(Cc2ccc(Cl)cc2)c1=N | -183.6 | -42.7 | 5.3 | -0.4 | -23.5 | -76.3 | . | . | . | .
CC(C)(C)OC(=O)N1CCC(N[C@@H](Cc2c[nH]c3ccccc23)C(=O)NCCc2c[nH]c3ccccc23)(C(=O)NC2CCCCC2)CC1 | 25.6* | 0.9 | -100.5 | . | 4.3 | 9.2* | 8.9 | 2.2 | 28.5* | 14.8*
CCCN(CC(=O)Nc1cccc(Br)c1)CC(=O)Nc1ccc(F)c(F)c1F | 32.1* | 11.3* | -20.6 | -0.8 | 9.1 | 21.5* | 1.8 | 1.1 | 29.0* | 15.5*
Cc1cc(Nc2cc(C(F)(F)F)cc(C(F)(F)F)c2)cc(=O)n1-c1cc(C(F)(F)F)cc(C(F)(F)F)c1 | -5.3 | 2.1 | 4.3 | 0.2 | -0.8 | 1.9 | . | . | . | .
CC(C)(C)c1ccc(OCCC(=O)Nc2cccc(S(=O)(=O)N3CCOCC3)c2)cc1 | 31.6* | 5.3 | -31.7 | 0.2 | 0.9 | 14.9* | 4.6 | 3.7 | 32.4* | 19.2*
O/N=C/c1cc(Br)ccc1OCc1ccccc1F | 20.6* | -2.6 | -17.7 | -0.3 | 2.0 | 9.1* | 5.5 | 1.4 | 29.9* | 16.8*
COc1ccc([C@H]2/C=C\CN(S(=O)(=O)c3ccc4ccccc4c3)[C@@H](C)C(=O)N2Cc2ccc(F)cc2)cc1 | 2.5 | 1.0 | -1.7 | -1.3 | 0.0 | 4.6 | . | . | . | .
CCCc1ccc(-c2cc(NC(=O)CSc3n[nH]c(N)n3)n(-c3ccccc3)n2)cc1 | 28.9* | 4.1 | -29.9 | -0.7 | 1.0 | 9.8* | 3.5 | 1.6 | 29.2* | 11.8*
Cc1noc(C)c1COc1ccc(C(=O)OCC(=O)Nc2cccc(S(=O)(=O)N3CCOCC3)c2)cc1 | 24.5* | 1.6 | -36.7 | 0.2 | 7.6 | 11.3* | 3.1 | 0.4 | 29.0* | 13.3*
COc1cc(/C=N/NC(=O)COc2cccc(F)c2)ccc1OS(=O)(=O)c1ccc(C)cc1 | 25.3* | 5.1 | -19.1 | 0.1 | 3.0 | 12.7* | 7.9 | 2.6 | 24.1* | 15.7*
CCOc1ccc(C2C(C(=O)/C=C/c3ccco3)=C(O)C(=O)N2CCN2CCOCC2)cc1OC (stereo unspecified) | -19.8 | -37.8 | -10.7 | 0.1 | -22.6 | -6.8 | . | . | . | .
O=C(Cn1cccc1C(=O)c1ccccc1)NCCC1=CCCCC1 | 8.5 | 3.7 | -6.1 | -0.3 | -1.9 | 4.2 | . | . | . | .
Cn1nc(C(C)(C)C)cc1C(=O)N1CCCCC1c1cc(C(=O)Nc2cccc3c2CCCC3)no1 (stereo unspecified) | 21.4* | 1.4 | -21.5 | 0.1 | 0.3 | 12.2* | 6.6 | 1.7 | 18.3 | 9.2*
O=C(OCC#CCSc1nnc(-c2cccc3ccccc23)o1)C1CC1 | -55.5 | -17.8 | -24.1 | . | -12.5 | -12.6 | . | . | . | .
SMILES | ADAM10 inh | PLCb3 inh | HGIII-sPLA2 inh | KLK7 zymogen act | PLC-gamma1 inh | ADAM17 inh | ADAM10 confirm | ADAM17 counter | ADAM10 ctr | ADAM17 confirm
Cn1c(CCNC(=O)c2cc(COc3ccc(F)c(F)c3)on2)nc2ccccc21 | -3.8 | -11.7 | -19.9 | 0.1 | -6.0 | -1.1 | . | . | . | .
FC(F)(F)c1cccc(NC(=S)NCC2COc3ccccc3O2)c1 (stereo unspecified) | 28.4* | 3.4 | 1.2 | -0.2 | 5.7 | 9.2* | 10.5 | 3.0 | 43.6* | 18.1*
COc1ccc(C2C(C#N)=C(N)Oc3c2oc(CO)cc3=O)cc1 (stereo unspecified) | -1.1 | -1.1 | 1.1 | 0.6 | 1.3 | -2.0 | . | . | . | .
Cc1ccc(NC(=O)c2cc(S(=O)(=O)NCCc3ccccc3)ccc2F)cc1Cl | 22.9* | 3.4 | -27.6 | 0.0 | 4.9 | 15.7* | 10.2 | 3.3 | 23.9* | 14.3*
Nc1ccn(CC(=O)N[C@H](CO)Cc2c[nH]c3ccccc23)c(=O)n1 | 1.5 | 1.9 | 4.5 | 0.0 | 2.3 | -4.7 | . | . | . | .
COc1ccc(NC(=O)c2cc(SC)ccc2Cl)cc1 | 2.7 | 2.2 | 1.6 | -0.3 | 1.5 | 0.8 | . | . | . | .
COc1cc(C(c2c(C)[nH][nH]c2=O)c2c(C)[nH][nH]c2=O)ccc1OC(=O)c1cccc([N+](=O)[O-])c1 | 11.0 | -0.7 | -48.5 | 0.0 | 0.7 | 2.4 | . | . | . | .
